# LASV entry inh: qHTS for Inhibitors of binding or entry into cells for Lassa Virus. Lassa virus pseudotype entry inhibition, cell reporter. 1.2% of 300,000 active. AID 540256, 2011. Potency, µM (top dose mostly 37.9 µM), inactives show at the highest dose activity change, negative = inhibition, actives largely listed as inhibitors; calls by dose curve; tested in HEK293 cells; further: potency means the concentration at half of the fitted maximal effect; on the % scale 0 is the no-effect control and ±100 the full control effect; nearly all actives have a fitted effect of over 50% in size
# Pf growth 48h: Primary qHTS for delayed death inhibitors of the malarial parasite plastid, 48 hour incubation; P. falciparum luciferase growth in erythrocytes, 48 h; Potency, µM (titrated, usually from 28.7 µM), for the others: at the top dose activity change, negative = inhibition, usual class: inhibitors; 5.9% of 310,000 active; AID 504832, 2011; further: potency means the concentration at half of the fitted maximal effect; on the % scale 0 is the no-effect control and ±100 the full control effect
#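 Luciferase-expressing P. falciparum in infected erythrocytes (2% hematocrit, 0.1% parasitemia final) in RPMI 1640/0.5% Albumax were exposed to compound for 48 hours at 37 C, 5% CO2; growth read as luminescence.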
# CHX counter: Cycloheximide Counterscreen for Small Molecule Inhibitors of Shiga Toxin. cell reporter, cycloheximide protein synthesis inhibition counterscreen. max response, %. 12% of 300,000 active. AID 2314, 2010; in the data active means max response mostly above about 13%, no sharp cut-off; inactive means mostly below about 14%; further: read at 38.3 µM for the half of the compounds with a filed dose; 0% is about no effect
# Shiga inhibitor: A qHTS for Small Molecule Inhibitors of Shiga Toxin | Vero cells, Shiga toxin protein synthesis inhibition reporter | inhibition, % at 38.7 µM | 9.2% of 290,000 active; in the data active means inhibition mostly above about 28%, no sharp cut-off; inactive means mostly below about 43%; further: 0% is about no effect
# Pf growth 96h: Primary qHTS for delayed death inhibitors of the malarial parasite plastid, 96 hour incubation; P. falciparum luciferase reporter growth, 96 h; Potency, µM (top dose mostly 28.7 µM), for the others: at the top dose activity change, negative = inhibition, usual class: inhibitors; 6.9% of 320,000 active; AID 504834, 2011; further: potency means the concentration at half of the fitted maximal effect; on the % scale 0 is the no-effect control and ±100 the full control effect
#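 Cell-based qHTS: luciferase-tagged P. falciparum in erythrocytes (2% hematocrit, 0.05% parasitemia final) incubated with compounds for 96 hours, 37 C, 5% CO2; luciferase detection reagent then added and luminescence measured.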
# Marburg entry inh: qHTS for inhibitors of binding or entry into cells for Marburg Virus; AID 540276, 2011; 1.8% of 300,000 active; Marburg virus pseudotyped entry inhibition, cell reporter; Potency, µM (titrated, usually from 37.8 µM), for the others: at the highest dose activity change, negative = inhibition, most hits filed as inhibitors; calls by dose curve; tested in HEK293 cells; further: potency means the concentration at half of the fitted maximal effect; on the % scale 0 is the no-effect control and ±100 the full control effect
# The depositor's hits bear a star; u = inconclusive; x = not tested or not shown; + = active, no number; [ ] = another dose, or the depositor's remark. The list is not random: actives were taken first. Their share in the collection is about 19%. Unless noted, the call rests on the fitted dose curve; in most records, active means well fitted inhibition curve with a large enough effect; inconclusive means small, poorly fitted or top-dose-only effect, or another doubt; inactive means no such curve, though single readings can be large or run the other way.
SMILES,LASV entry inh,Pf growth 48h,CHX counter,Shiga inhibitor,Pf growth 96h,Marburg entry inh
O=C(CSc1nnc2ccc3ccccc3n12)N1CCOCC1,u,81%,63*,32*,66%,u
CCN(CC)c1ccc(NC(=O)COC(=O)Cc2ccsc2)cc1,6%,79%,x,x,29%,4%
COc1cccc(CCNC(=O)CC2C(=O)NCCN2CC(C)(C)C)c1 (stereo not given),2%[46.1 µM],13%,-4,-3,15µM*,15%[46.1 µM]
Cc1ccc(Cl)cc1N1CCN(C(=O)C2CCN(S(=O)(=O)c3cccc4nonc34)CC2)CC1,-24%[46.1 µM],x,x,x,x,u
Cc1sc2nc(C3CC3)nc(N3CCN(S(=O)(=O)c4ccc(F)cc4)CC3)c2c1C,-23%,10µM*,-3,-15,16%,u
O=C(Nc1cccc2cccnc12)c1cc(F)c(F)cc1Cl,-14%[46.1 µM],49%,29*,x,32%,7%[46.1 µM]
Cc1ccc(N2C(=O)C(O)(C(F)(F)F)C3=C2CC(C)(C)CC3=O)cc1 (stereo not given),u,28%,-5,-11,18%,10%
O=C(N/N=C/C(Cl)=C/c1ccccc1)c1ccccc1F,-29%[46.1 µM],-35%,56*,80*,u,u
COc1cc(-c2nc3cnccn3c2Nc2ccc(C)cc2)ccc1O,u,u,17,2,x,-10%
CCOc1ccc(C(=O)CSc2nnc(N)s2)cc1,4%,56%,30,73*,-18%,11%
COc1ccc(N2CCC(CNC(=S)Nc3ccc(C)cc3C)C2)cc1 (stereo not given),x,8.3µM*,1,2,u,x
O=C(COc1ccc2c(c1)CCC2)Nc1ccccn1,11µM*,-20%,x,x,-95%,u
O=C(N/N=C/c1ccc[nH]1)c1c[nH]c2ccccc12,x,-15%,52*,111*,-27%,x
NC(=O)NC(=O)CSc1nnc(-c2ccc(Cl)cc2)n1CC1CCCO1 (stereo not given),x,0%,-2,0,3%,x
O=C(CSc1nc(=O)n2ccccc2n1)N1N=C(c2cccs2)CC1c1ccc(F)cc1 (stereo not given),7%,u,x,x,u,u
CC1CCCC(C)N1C(=O)CSc1ccc(-c2ccc3c(c2)OCCO3)nn1 (stereo not given),13%[46.1 µM],6%,11,40,-20%,u
CCCCN(C(=O)CSc1nc2ccccc2s1)c1c(N)n(CCCC)c(=O)[nH]c1=O,-3%,x,x,x,x,-19%
NC(=O)c1c(NC(=O)c2ccc([N+](=O)[O-])o2)sc2c1CCCC2,u,-56%,10,13,33%,-2%[46.1 µM]
CC(C)c1ccc(OC(=O)NCCO)cc1,u,25%,15*,44*,x,u
O=C1C2C3C=CC(C3)C2C(=O)N1c1ccncc1 (stereo not given),-6%,45%,1,-11,u,23%
COc1ccc(NC2=NCC(=O)N2c2ccccc2F)c(OC)c1,19%,28%,4,-7,17%,13%
CN(C)CCCN(C(=O)c1ccc(S(=O)(=O)N2CCCC2)cc1)c1nc2c(F)cc(F)cc2s1,2%,u,x,x,15%,u
Cc1cccc(C(=O)NC(C(=O)Nc2nc(-c3ccccn3)cs2)C(C)C)c1 (stereo not given),x,15µM*,-1,5,u,x
CN(C)C(CNC(=O)C1CCN(C(=O)/C=C/c2ccccc2)CC1)c1ccccc1 (stereo not given),10%,-23%,38*,59*,-30%,u
COC(=O)/C=c1\sc2ncnn2c1=O,10%,18%,-2,1,u,10%
SMILES,LASV entry inh,Pf growth 48h,CHX counter,Shiga inhibitor,Pf growth 96h,Marburg entry inh
Cc1ccc2c(c1)C(c1ccc(F)cc1)N(C(=O)c1ccc(S(=O)(=O)N3CCCCC3)cc1)CC(=O)N2 (stereo not given),-22%[46.1 µM],x,x,x,x,u
COc1cc(OC)cc(C(=O)N(CN2CCCC2=O)c2ccccc2OC)c1,-19%,14%,-2,-7,-7%,-46%
CN(CCC1CCCCO1)C(=O)CCc1nnc(C2CCCCC2)o1 (stereo not given),x,21%,31*,40*,u,x
CSc1ccc(/C=C/c2ccc3cccc(O)c3n2)cc1,u,-19%,44*,115*,-26%,2.5µM*
O=C(c1ccc(F)cc1)c1ccc(N2CCCCC2)cc1,x,88%,61*,97*,-13%,x
CC(/C=C/c1ccccc1)=N\NC(=O)c1ccncc1,2%,-27%,-2,-11,9%,-28%
CCOC(=O)CNC(=O)COc1ccc(Cl)cc1Br,u,5%,-3,-9,10µM*,u
COc1c(S(=O)(=O)NCCN2CCOCC2)ccc(Cl)c1Cl,8%,12%,-2,-17,x,-17%
COc1cccc(-n2c(Cc3cc(=O)[nH]c(=O)[nH]3)nnc2SCc2cccnc2)c1,x,x,-1,2,-9%,x
O=C(Cn1c(=O)n(CC2CCCO2)c(=O)c2ccccc21)c1ccccc1 (stereo not given),-4%,27%,1,-1,u,u
CCC(C(=O)NCCc1ccccc1)c1ccccc1 (stereo not given),x,-40%,-2,x,u,x
COc1cccc(N2CCN(C(=O)CN3C(=O)NC4(CCCC4)C3=O)CC2)c1,u,u,7,-2,6%,u
Cc1cc(NC(=O)CCSc2nc(-c3ccco3)cc(C(F)(F)F)n2)n(-c2ccccc2)n1,u,12µM*,1,3,-16%,u
Clc1cccc(Cl)c1CNCCCSc1ncccn1,x,-11%,7.1*,9,-27%,x
Cc1cc(=O)oc2cc(OCCc3ccccc3)ccc12,u,106%,42*,83*,153%,u
Clc1cccc(Cl)c1CNc1ccc(N2CCCC2)cc1,4%,u,20*,85,20%,u
COc1ccccc1CNC(=O)CCC1N=C2c3ccccc3N=C(SCC(N)=O)N2C1=O (stereo not given),-4%[46.1 µM],x,x,x,x,x
Oc1ccc(-c2nc(=S)[nH][nH]2)cc1,15%,30%,-1,14,27%,11%
CC(C)(C)c1ccc(/C=C/C(=O)Nc2ccc(S(N)(=O)=O)cc2)cc1,-14%[46.1 µM],x,x,x,x,u
Clc1c(-c2nnc3n2CCCCC3)sc2ccccc12,21%,x,3,-8,u,12%
CC(=O)N1CCCN(C(=O)c2ccc3nc(Cc4ccccc4F)oc3c2)CC1,4%,21%,14*,23,11%,0%
O=c1[nH]c(CSc2nnc(COc3ccccc3)n2-c2ccccc2)nc2ccccc12,-11%,-15%,2,-5,-2%,3%

# Compound activity: PubChem BioAssay, National Center for Advancing Translational Sciences (NCATS)
